Paper PMC4336329 (PLoS ONE, 2015)
Among all 310,000 compounds or so, about 14,000 (4.5%) showed an effect of 50% or more. Effects have a minus sign here. The sample as a whole holds a higher share of strong results than the screen did.

Target: human ether-à-go-go-related gene (hERG) potassium channel (human, UniProt Q12809)
Test: primary screen, population patch clamp on CHO cells stably expressing hERG; higher = less effect of the substance
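Note: peak tail current of the secondary pulse compared with the same well before compound.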

Sequence of human ether-à-go-go-related gene (hERG) potassium channel (Q12809 whole entry, looked up): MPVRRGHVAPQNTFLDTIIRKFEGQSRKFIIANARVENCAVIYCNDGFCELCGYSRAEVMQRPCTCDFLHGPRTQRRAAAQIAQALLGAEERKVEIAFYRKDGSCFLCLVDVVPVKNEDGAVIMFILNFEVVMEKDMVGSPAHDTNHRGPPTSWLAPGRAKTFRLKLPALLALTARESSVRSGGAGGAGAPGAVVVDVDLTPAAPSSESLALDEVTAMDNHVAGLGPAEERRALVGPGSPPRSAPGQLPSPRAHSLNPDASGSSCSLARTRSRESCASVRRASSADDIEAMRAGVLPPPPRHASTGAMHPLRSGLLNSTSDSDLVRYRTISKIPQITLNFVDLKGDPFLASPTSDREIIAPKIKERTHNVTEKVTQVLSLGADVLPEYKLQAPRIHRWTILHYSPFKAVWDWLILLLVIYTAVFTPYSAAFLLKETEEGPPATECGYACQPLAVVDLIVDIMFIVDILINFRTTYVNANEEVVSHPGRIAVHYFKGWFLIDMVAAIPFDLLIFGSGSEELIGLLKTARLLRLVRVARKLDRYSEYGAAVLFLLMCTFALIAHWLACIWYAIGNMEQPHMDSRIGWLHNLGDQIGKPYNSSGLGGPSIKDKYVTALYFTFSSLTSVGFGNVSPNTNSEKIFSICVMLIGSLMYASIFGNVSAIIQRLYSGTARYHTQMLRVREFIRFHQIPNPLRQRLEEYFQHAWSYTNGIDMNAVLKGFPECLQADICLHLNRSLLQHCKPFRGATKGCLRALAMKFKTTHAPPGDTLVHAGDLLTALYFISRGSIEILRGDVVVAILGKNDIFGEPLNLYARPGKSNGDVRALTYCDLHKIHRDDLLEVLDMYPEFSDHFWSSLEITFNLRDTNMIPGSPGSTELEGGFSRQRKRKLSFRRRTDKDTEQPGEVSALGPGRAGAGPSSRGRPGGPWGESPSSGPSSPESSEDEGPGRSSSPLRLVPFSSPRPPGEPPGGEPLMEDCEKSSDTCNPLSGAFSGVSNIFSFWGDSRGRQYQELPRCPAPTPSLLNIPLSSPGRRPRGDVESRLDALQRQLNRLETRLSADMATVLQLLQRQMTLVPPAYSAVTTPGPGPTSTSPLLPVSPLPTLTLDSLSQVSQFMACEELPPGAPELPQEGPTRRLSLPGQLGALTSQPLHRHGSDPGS

Row | SMILES | hERG current change (%, negative = inhibition) at 10uM
1 | Cc1ccc(C2=NOC(C)(c3nnc(Cc4ccccc4)o3)C2)cc1 (stereo not shown) | -15.2%
2 | CCC1C(=O)N=C(SCC(=O)Nc2cccc3ccccc23)NC1=O (stereo not shown) | -7.84%
3 | O=C(N/N=C/c1cccc(F)c1)c1csc2c1CCCC2 | -30%
4 | O=C1C=C(N2CCN(C(=O)c3ccccc3)CC2)C2(CCCCC2)O1 | -10.3%
5 | O=C(CN1CCN(C(=O)c2ccco2)CC1)Nc1ccc(Cl)c(S(=O)(=O)N2CCOCC2)c1 | -25.6%
6 | O=C(CSc1ccccc1)N1CCN(c2ccccn2)CC1 | -24.6%
7 | COc1ccc(-c2csc3[nH]c(=S)n(-c4ccccc4)c(=O)c23)cc1OC | 23.8%
8 | O=C1OC(/C=C/c2ccccc2)=NC/1=C\c1cccnc1 | 19.4%
9 | COC(=O)c1[nH]c2ccc(Cl)cc2c1NC(=O)CCN1CCN(C2CCCCC2)CC1 | -80%
10 | COc1cc(NC(=O)CN(c2ccc(C)cc2)S(=O)(=O)c2c(C)noc2C)cc(OC)c1 | 16.3%
11 | CCOC(=O)c1[nH]ncc1CN1CCCC(C(=O)c2ccc(C(C)(C)C)cc2)C1 (stereo not shown) | -17.6%
12 | CCCCN(CCCC)C(=O)c1cc(Cl)ccc1[N+](=O)[O-] | -1.4%
13 | Cc1cc(N)n(-c2nc(-c3cccnc3)nc3ccccc23)n1 | -27.4%
14 | Cc1nc2c(-c3ccc(F)cc3)c(C)nn2c(C)c1CCC(=O)N1CCN(c2ccc(F)cc2)CC1 | -74.6%
15 | CCOc1ccc(NC(=O)COC(=O)CNC(=O)c2ccc(-c3ccccc3)cc2)cc1 | 2.3%
16 | CN(Cc1ccc(Br)cc1)CC(O)COc1cccc(Br)c1 (stereo not shown) | -28.5%
17 | O=c1c(C=NCCN2CCNCC2)c(-c2ccccc2)[nH]n1-c1ccc([N+](=O)[O-])cc1 | -66.4%
18 | CC1CN(S(=O)(=O)c2cccs2)CC(C)O1 (stereo not shown) | -3.7%
19 | CS(=O)(=O)Nc1ccc(S(=O)(=O)N2CCCCCC2)cc1 | -65.4%
20 | CN(C)NC1=CC(=[N+]2CCCC2)CC(C)(C)C1.[I-] | 14.6%

Row | SMILES | hERG current change (%, negative = inhibition) at 10uM
21 | CCN(CC1COc2ccccc2O1)C(=S)NC1CC2CCC1C2 (stereo not shown) | 1.34%
22 | CC1CCN(C(=S)c2ccc(O)cc2)CC1 | -14.1%
23 | CCN1CCN(c2c(Cl)cccc2NC(=O)c2ccc([N+](=O)[O-])cc2)CC1 | -72%
24 | CC(C)N1CCC(N2CCN(C3CCCCC3)CC2CCO)CC1 (stereo not shown) | 18.9%
25 | CN(C)CCO/N=C(\c1ccc(Br)cc1)c1cccnc1.O=C(O)C(=O)O | -63.5%
26 | O=C(c1cc2nc(-c3ccccc3)cc(C(F)(F)F)n2n1)N1CCN2CCCC2C1 (stereo not shown) | -30.3%
27 | O=C(c1ccc(-c2cccc(C(F)(F)F)c2)o1)N1CCOCC1 | -21.8%
28 | O=C(c1ccco1)N1CCN(C(=O)c2ccc(COc3ccc(Cl)cc3Cl)o2)CC1 | -70.4%
29 | N#C/C(=C\c1ccccc1)C(=O)NC1CC1 | 11.3%
30 | Cc1ccc(OCCC(=O)Nc2ccc(F)c(Cl)c2)cc1 | 5.65%
31 | NNC(=O)Cn1nc(Cc2ccccc2)n(N)c1=O | 8.22%
32 | CCOC(=O)CCCn1ncn2c(cc3occc32)c1=O | -0.3%
33 | COc1ccc(NC(=O)C(F)(F)F)cc1OC | 15.1%
34 | O=C(Nc1ccc(Cl)c(S(=O)(=O)N2CCOCC2)c1)c1cn2ccccc2n1 | 11.9%
35 | COc1ccc(CNCCCSc2ncccn2)cc1OC.Cl | 11.9%
36 | c1ccc2[nH]c(CN3CCN(c4ncnc5c4oc4ccccc45)CC3)nc2c1 | -73.1%
37 | Cc1cc(C)c(S(=O)(=O)Nc2cccc3nsnc23)c(C)c1 | -3.18%
38 | Cc1ccc2oc(C(=O)NCC(c3ccco3)N3CCCC3)c(C)c2c1 (stereo not shown) | -33.8%
39 | CSc1nc(C)cc(-n2ccc(=O)[nH]c2=O)n1 | -3.54%
40 | Cn1c(CC(=O)Nc2ccccc2)nnc1SCC(=O)NC1=NCCS1 | 12.7%
